Screening results (PubChem)
A selection: hits, their analogues and other compounds. The true share with any hit is near 2.6%.
LGR2 inh = inhibitors of bursicon-induced Drosophila LGR2 receptor cAMP signaling; HEK293 LGR2, CRE-luciferase, bursicon-stimulated, 4 h; inhibition, % at 9.99 µM; 380,000 tested, 0.35% active;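 active = drop in luminescence signal, shown as inhibition above about 50% in the replicate tests, limit read from the data, passing the limit was not always enough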;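 note: agonist challenge used bursicon conditioned medium at about half maximal strength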
TROY NFkB inh = TROY signaling inhibition. Q293 LMP1-TROYcd NF-kB luciferase reporter, 4 h. inhibition, % at 10 µM. 360,000 tested, 0.98% active. AID 1347056;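 active = compounds whose plate-normalised and pattern-corrected inhibition of the luciferase reporter signal at the single screening dose is 50% or more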
EWS-Fli block = EWS/Fli transcriptional activity inhibition; 350,000 tested, 0.67% active; AID 651661; inhibition, % at 12.6 µM; A673 NR0B1-luciferase reporter, viability-normalised;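 active = mean inhibition of at least 50% after viability correction, with every replicate also passing that limit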;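 note: firefly luciferase signal divided by Alamar Blue viability fluorescence both relative to DMSO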
EBV LMP1 NFkB = inhibitors of Epstein-Barr LMP1-induced NF-kappaB reporter; inhibition, % at 12.5 µM; 350,000 tested, 0.69% active; AID 504558; LMP1-induced NF-kappaB luciferase reporter cells, luminescence; in the data active = inhibition above about 41%;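 note: 0% = neutral control wells and 100% = reference inhibitor control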
TWEAK-Fn14 inh = TWEAK-Fn14 signaling inhibition; TWEAK-stimulated Fn14 reporter cells, luciferase luminescence, 8 h; inhibition, % at 10 µM; 360,000 tested, 2% active; AID 1159606; in the data active = inhibition above about 50%
Numbers without * were called inactive; ! = not confirmed by another sample.

Screening CN(C)CC#Cc1ccc([C@@H]2[C@@H](CO)N3CCCCN(C(=O)C4CC4)C[C@@H]23)cc1 returned EWS-Fli block 7.
`COc1ccc(NS(=O)(=O)c2cccc(C(=O)Nc3ccccc3C(=O)O)c2)cc1` gave LGR2 inh 4, TROY NFkB inh 20, EWS-Fli block 10, EBV LMP1 NFkB 2 and TWEAK-Fn14 inh 4.
Cc1cc(C)c(S(=O)(=O)c2ccc(Cl)cc2)c(Cl)n1 was read as LGR2 inh 6, TROY NFkB inh -5, EWS-Fli block 4, EBV LMP1 NFkB 0 and TWEAK-Fn14 inh -5.
`C=CCC[C@H](Cc1ccc(F)cc1)C(=O)OC[C@H](Cc1c[nH]c2ccccc12)NC(=O)[C@@H](CC=C)CC(=O)N(CCO)Cc1ccccc1` gave LGR2 inh 46, TROY NFkB inh 45, EWS-Fli block 5, EBV LMP1 NFkB -2 and TWEAK-Fn14 inh 60*.
For NNC(=O)c1cc2ccccc2cc1O the results were LGR2 inh 34, TROY NFkB inh 21, EBV LMP1 NFkB 51* and TWEAK-Fn14 inh 91*.
Screening N#CC1=C(N)N(c2ccc(Oc3ccccc3)cc2)C(=O)C1 returned EBV LMP1 NFkB 2 and TWEAK-Fn14 inh 88*.
`O=[N+]([O-])c1ccc(N/N=C/c2sc(N3CCOCC3)nc2-c2ccccc2)c(S(=O)(=O)Nc2ccc(Cl)cc2)c1` gave LGR2 inh 5, TROY NFkB inh 59*, EWS-Fli block 38, EBV LMP1 NFkB 55* and TWEAK-Fn14 inh 61*.
Screening COc1ccc(-c2csc(NC(=S)NC(=O)/C=C/c3ccco3)n2)cc1OC returned LGR2 inh -17, TROY NFkB inh 19, EWS-Fli block 29, EBV LMP1 NFkB 20 and TWEAK-Fn14 inh 4.
COc1ccc(C(=O)Oc2ccc(F)cc2C(=O)/C=C/c2ccc(OC)c(OC)c2)cc1 was read as LGR2 inh 12, TROY NFkB inh 3, EBV LMP1 NFkB 2 and TWEAK-Fn14 inh 26.
`Nc1ncnc2c(C3OC(CO)C(O)C3O)c[nH]c12` (configuration not stated) gave LGR2 inh 101*, TROY NFkB inh 71*, EWS-Fli block 46, EBV LMP1 NFkB 92* and TWEAK-Fn14 inh 101*.
Screening CCOC(=O)CCSc1nc(N2CCOCC2)c2c(c1C#N)CC(C)(C)OC2 returned LGR2 inh -4, TROY NFkB inh -14, EWS-Fli block 11, EBV LMP1 NFkB 63* and TWEAK-Fn14 inh -25.
`CCCNC(=O)N1CC2(C1)[C@H](c1ccccc1)[C@H](CO)N2Cc1cccc(F)c1` gave LGR2 inh 6 and EWS-Fli block 7.
`CCN(CC)c1ccc(/C=C(/C#N)c2nc3ccccc3[nH]2)c(OC(C)C)c1` gave TROY NFkB inh 69*, EBV LMP1 NFkB 5 and TWEAK-Fn14 inh 76*.
Screening NC(=O)c1ccsc1NC(=O)c1ccc([N+](=O)[O-])o1 returned LGR2 inh -22, TROY NFkB inh -14, EWS-Fli block 58*, EBV LMP1 NFkB -13 and TWEAK-Fn14 inh 19.
For COc1cc(C2Nc3ccc4ccccc4c3C3=C2C(=O)CC(C)(C)C3)ccc1OCC(=O)O (configuration not stated) the results were LGR2 inh 8, TROY NFkB inh -2, EWS-Fli block 0, EBV LMP1 NFkB 8 and TWEAK-Fn14 inh 19.
For Cc1sc2nc(SCC(=O)NCCO)n(C)c(=O)c2c1C the results were TROY NFkB inh -2, EBV LMP1 NFkB 5 and TWEAK-Fn14 inh 8.
CCOc1ccc(Br)cc1/C(C)=N\NC1=NCCN1 was read as TROY NFkB inh 30, EBV LMP1 NFkB 80* and TWEAK-Fn14 inh 31.
Cc1c(C(C)(C)C)s/c(=N/S(=O)(=O)c2ccccc2)n1C was read as TROY NFkB inh 11, EWS-Fli block -6, EBV LMP1 NFkB -3 and TWEAK-Fn14 inh 3.
`C=C1C(=O)C23C(O)C1CCC2C12COC3(O)C(O)C1C(C)(C)CCC2O` (configuration not stated) gave TROY NFkB inh 47, EWS-Fli block 68* and TWEAK-Fn14 inh 75*.
`O=C(O)c1cc(NC(=O)C2CCCO2)cc(C(=O)O)c1` (configuration not stated) gave LGR2 inh 11, TROY NFkB inh 16, EWS-Fli block 1, EBV LMP1 NFkB 1 and TWEAK-Fn14 inh 31.
`CSc1ncc(Cl)c(C(=O)Nc2ccc(S(=O)(=O)Nc3nccc(C)n3)cc2)n1` gave LGR2 inh -7, TROY NFkB inh -8, EBV LMP1 NFkB 4 and TWEAK-Fn14 inh 6.
For NC(=O)c1c(NC(=O)c2ccc([N+](=O)[O-])o2)sc2c1CCCC2 the results were LGR2 inh 7, TROY NFkB inh -6, EWS-Fli block -49, EBV LMP1 NFkB -15 and TWEAK-Fn14 inh 13.
CC(=O)N(C)C[C@@H]1Oc2ncc(-c3ccccc3F)cc2C(=O)N([C@@H](C)CO)C[C@H]1C was read as LGR2 inh -26 and EWS-Fli block -13.
For COc1ccc2c3c(n(C)c2c1)[C@@H](CO)N(Cc1ccc2c(c1)OCO2)CC31CCN(C)CC1 the results were LGR2 inh 18 and EWS-Fli block 1.
For N#CC(C#N)=C1C=CC=CN1/C(=C\c1ccco1)C(=O)c1ccccc1 the results were LGR2 inh 100*, TROY NFkB inh 69*, EWS-Fli block 78*, EBV LMP1 NFkB 0 and TWEAK-Fn14 inh 76*.
For COCC(C)n1c(C)cc(C(=O)COC(=O)c2cc(=O)[nH]c3ccccc23)c1C (configuration not stated) the results were LGR2 inh 3, TROY NFkB inh 83*, EWS-Fli block 41, EBV LMP1 NFkB 25 and TWEAK-Fn14 inh 88*.
CN1c2ccc(-c3ccc(C#N)cc3)cc2[C@@H]2[C@@H](CCN2C(=O)Cc2ccccn2)[C@@H]1CO was read as LGR2 inh 5 and EWS-Fli block 10.
`Cc1c(Nc2ccc3nonc3c2[N+](=O)[O-])c(=O)n(-c2ccccc2)n1C` gave LGR2 inh -2, TROY NFkB inh 6, EWS-Fli block -10, EBV LMP1 NFkB 0 and TWEAK-Fn14 inh 1.
`COc1cc(C2NC(=O)NC(C)=C2C(=O)OC2CCCC(C)C2)cc(Br)c1O` (configuration not stated) gave TROY NFkB inh 11, EWS-Fli block 18, EBV LMP1 NFkB 49* and TWEAK-Fn14 inh 1.
Screening CC(=O)c1c(C)n(-c2ccc(C)cc2C)c2ccc(O)cc12 returned LGR2 inh 21, TROY NFkB inh 22, EWS-Fli block 6, EBV LMP1 NFkB 23 and TWEAK-Fn14 inh 58*.
`Cc1cc2nc(-c3ccc(SCc4ccccc4C#N)nc3)[nH]c2cc1C` gave LGR2 inh -31, TROY NFkB inh 64*, EWS-Fli block -84, EBV LMP1 NFkB -8 and TWEAK-Fn14 inh 58*.
C[C@@H]1CN([C@@H](C)CO)C(=O)c2cccc(NS(C)(=O)=O)c2O[C@H]1CN(C)CC1CC1 was read as LGR2 inh -8 and EWS-Fli block -7.
